Measurements taken from the supplement of paper PMC6992640.
± gives the standard deviation of the averaged measurements.

How the values were obtained:
Test in all cases: cell viability (% of vehicle); higher = less cytotoxic
Settings in all cases: 10 µM; 72 h
HCI01 = tested on: HCI01 (cells of a triple-negative basal-like breast cancer xenograft)
HCI03 = tested on: HCI03 (cells of an ER-positive luminal breast cancer xenograft)
HCI09 = tested on: HCI09 (cells of a triple-negative luminal androgen receptor type breast cancer xenograft)
HCI11 = tested on: HCI11 (cells of an ER-positive luminal breast cancer xenograft)
HCI13 = tested on: HCI13 (cells of an ER-positive luminal breast cancer xenograft)
HCI16 = tested on: HCI16 (cells of a triple-negative basal-like breast cancer xenograft)
UCD52 = tested on: UCD52 (cells of a triple-negative basal-like breast cancer xenograft)
WHIM2 = tested on: WHIM2 (cells of a triple-negative basal-like breast cancer xenograft)
WHIM30 = tested on: WHIM30 (cells of a triple-negative basal-like breast cancer xenograft)
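Note: PDX cells carrying CMV promoter-driven luciferase, viability read as total photon flux per second by IVIS imaging following D-luciferin, vehicle control 0.1% DMSO.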

SMILES	cell viability (HCI01)	cell viability (HCI03)	cell viability (HCI09)	cell viability (HCI11)	cell viability (HCI13)	cell viability (HCI16)	cell viability (UCD52)	cell viability (WHIM2)	cell viability (WHIM30)
CCCC(NC(C)C(=O)N1C(C(=O)O)CC2CCCCC21)C(=O)OCC (stereo unspecified) [Perindopril]	110.1 ± 0.73	111	131 ± 35	111	134 ± 4.2	94.2	103 ± 2.7	102 ± 5.3	101 ± 2.5
Cl.NC(N)=NC(N)=NCCc1ccccc1 [Phenformin HCl]	117 ± 7.8	114	53.2 ± 5.3	110	58.8 ± 5.4	94.6	78.7 ± 3.6	95.4 ± 15	90.3 ± 11
NC(=O)Cc1cccc(C(=O)c2ccccc2)c1N [Nepafenac]	117 ± 21	101	94.6 ± 3.9	95.4	84.1 ± 5.7	94.2	104 ± 1.5	159 ± 69	136 ± 14
COc1ccc2[n-]c(S(=O)Cc3ncc(C)c(OC)c3C)nc2c1.COc1ccc2[n-]c(S(=O)Cc3ncc(C)c(OC)c3C)nc2c1.[Mg+2] (stereo unspecified) [Esomeprazole Magnesium]	77 ± 60	143	84.6 ± 31	92.6	165 ± 18	112	99.55 ± 0.87	94.2 ± 9.3	181 ± 29
CCS(=O)(=O)CCn1c([N+](=O)[O-])cnc1C [Tinidazole]	92 ± 28	111	79.8 ± 12	88.6	101 ± 4.4	101	83.4 ± 14	81.2 ± 1.9	163 ± 1.9
Nc1nc(=O)c2c(CCc3ccc(C(=O)NC(CCC(=O)O)C(=O)O)cc3)c[nH]c2[nH]1.O.[Na+] (stereo unspecified) [Pemetrexed disodium hemipenta hydrate]	97.24 ± 0.52	95.8	93.8 ± 24	91.3	90 ± 7.8	69.3	95.4 ± 1.8	90.47 ± 0.25	119 ± 36
CNS(=O)(=O)Cc1ccc2[nH]cc(CCN(C)C)c2c1.O=C(O)CCC(=O)O [Sumatriptan Succinate]	89.3 ± 18	110	89.6 ± 31	82.8	81.4 ± 5.5	120	101 ± 13	106 ± 18	106 ± 4.2
CCN(CCO)CCCC(C)Nc1ccnc2cc(Cl)ccc12.O=S(=O)(O)O (stereo unspecified) [Hydroxychloroquine Sulfate]	71.8 ± 4.6	96.6	72.2 ± 1.6	81.8	84.4 ± 8.1	86.5	71.4 ± 3.8	70.8 ± 2.9	101.7 ± 0.69
CC12CCC3c4ccc(OC(=O)c5ccccc5)cc4CCC3C1CCC2O (stereo unspecified) [Estradiol Benzoate]	123.5 ± 0.41	131	79.7 ± 1.4	84.7	191 ± 13	126	83.6 ± 14	132 ± 29	138 ± 13
